Source: PubChem BioAssay
Shown are actives, neighbours in structure and some others; about 17% of the full set was active somewhere.
HT1080 IDH1KD tx = HT-1080 IDH1 knockdown cell toxicity (counter line) | HT-1080 IDH1 knockdown viability, ATP luminescence, 48 h | Potency, µM (titrated, usually from 46.1 µM), without a hit: top-dose activity, negative = toxicity, most hits filed as cytotoxic | 360,000 tested, 2% active;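 note: 0% = DMSO wells and -100% = cell-free medium wells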
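Knockdown cells (IDH1KD HT-1080) received compounds 2 h after plating at 750 cells/well and were kept 48 h at 37 °C in 5% FBS RPMI. A CellTiter-Glo luminescence read gave % activity for curve fitting.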
TGFb SMAD3 inh = inhibitors of TGF-b signaling. HepG2 CAGA-GFP TGF-b/SMAD3 reporter, GFP fluorescence, 18 h; TGF-beta stimulated, 500 pg/mL final. 410,000 tested, 1.2% active. Potency, µM (titrated, usually from 46.1 µM), for inactives: top-dose activity, negative = inhibition, actives largely listed as inhibitors. AID 588855; note: % is set by controls: 0 for no effect and ±100 for the full control effect; nearly all actives have a fitted effect of over 65% in size
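Read-out: total well GFP (ex488/em500-530) summed from mean per-cell fluorescence. Cells: HEPG2 CAGA-GFP, 1% FBS DMEM, 18 h at 37 degrees C with 500 pg/mL final TGF-beta. Unstimulated wells served as the full-inhibition control; stimulated DMSO wells = 0%.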
HT1080-NT tox = kills 2HG-producing HT-1080-NT fibrosarcoma cells | AID 686970 | HT-1080-NT fibrosarcoma viability, CellTiter-Glo ATP luminescence, 48 h | 360,000 tested, 1.6% active | Potency, µM (top dose mostly 46.1 µM), inactives show at the highest dose activity, negative = less viability, usual class: cytotoxic;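 note: NT is the 2HG producing partner of a matched IDH1 knockdown line; 0% = DMSO-treated cells and -100% = media-only wells without cells; nearly all actives have a fitted effect of over 55% in size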
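Toxicity toward the 2HG-producing NT line was scored as %Activity, normalised to DMSO and no-cell wells, from CellTiter-Glo luminescence after 48 hours' treatment.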
TDP1 cell noCPT = qHTS for Inhibitors of human tyrosyl-DNA phosphodiesterase 1 (TDP1): qHTS in cells in absence of CPT; Potency, µM (doses to about 46.2 µM), for inactives: at the highest dose activity change, negative = growth inhibition, usual class: inhibitors; 420,000 tested, 15% active; DT40 Tdp1-/- hTDP1 cells, no CPT, ATP luminescence, 48 h; AID 686978, 2013; note: % is set by controls: 0 for no effect and ±100 for the full control effect; nearly all actives have a fitted effect of over 55% in size
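Chicken DT40 Tdp1-/- cells complemented with human TDP1, screened without camptothecin (DMSO vehicle only), 400 cells/well. Compounds pin-transferred, cells incubated at 37 °C for at least 48 hr. Growth read as ATP-dependent luminescence (CellTiter-Glo, 30 min at RT).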
DT40 TDP1 CPT = DT40-hTDP1 cell growth loss with CPT | chicken DT40 Tdp1-/-;hTDP1 cells + 20 nM CPT, ATP luminescence, 48 h | Potency, µM (series often up to 46.2 µM), for inactives: at the highest dose activity change, negative = growth inhibition, hits mostly inhibitors | 420,000 tested, 12% active | AID 686979; note: % is set by controls: 0 for no effect and ±100 for the full control effect; nearly all actives have a fitted effect of over 55% in size
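Cell growth measured by CellTiter-Glo luminescence after a minimum 48 h, 37 C compound exposure with 20 nM CPT in Tdp1-knockout DT40 cells stably expressing hTDP1, seeded 400/well; qHTS titration format.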
HepG2 viability = kills HepG2 cells in TGF-b inhibitor counter-screen; HepG2 CAGA-GFP viability, ATP luminescence, 18 h; Potency, µM (titrated, usually from 46.1 µM), for inactives: at the top dose activity change, negative = cytotoxicity, hits mostly cytotoxic; 410,000 tested, 0.76% active
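CellTiter-Glo luminescence gave cytotoxicity after 18 hours at 37 degrees C. The cells were HepG2 CAGA-GFP in 1% FBS DMEM, stimulated with 500 pg/mL TGF-beta after compound addition. %Activity was normalised to no-cell wells (complete cell-killing) and DMSO (no toxicity), and curves were fitted and classified.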
* = called active by the depositor; u = inconclusive; x = not tested or not shown; [ ] = remark or other dose. Calls come from the whole dose curve; as a rule, active = well fitted curve in the direction sought with a large enough effect; inconclusive = small, poorly fitted or top-dose-only effect, or another doubt; inactive = no such curve, though single readings can be large; an effect the other way counts as inactive or inconclusive. Potency is the fitted concentration of half-maximal effect.

SMILES | HT1080 IDH1KD tx | TGFb SMAD3 inh | HT1080-NT tox | TDP1 cell noCPT | DT40 TDP1 CPT | HepG2 viability
Cc1nc2ccccc2c(=O)n1NC(=O)c1ccc(Cl)c(Cl)c1 | 1% | 1% | 13% | -20% | -4% | 8%
CCOC(=O)N1CCN(S(=O)(=O)c2ccc(C(=O)Nc3sc4c(c3C#N)CCC4)cc2)CC1 | 3% | -9% | 10% | -28% | 0% | 10%
Cc1ccccc1NC(=O)CN1C(=O)C2C3CC(C(Br)C3Br)C2C1=O (stereo not drawn) | -17% | -22% | -21% | 16µM* | u | 1%
CN1CCN(NC(=O)/C=C/c2cccc([N+](=O)[O-])c2)CC1 | 1% | 0% | -9% | -1% | 16% | -13%
COc1ccc(CNS(=O)(=O)c2ccc(-n3cnnn3)c(C)c2)cc1 | 2% | 7% | 2% | u | u | 10%
N#C/C(=C/c1ccc(-c2ccccc2[N+](=O)[O-])o1)C(N)=O | 14% | 9% | 12% | 4% | 0% | -15%
CC(C)c1ccc(NC2CCCN(C(=O)CSc3nncn3C)C2)cc1 (stereo not drawn) | -2% | 0% | 0% | -21% | -3% | -8%
Cc1ccn2c(C(=O)CSc3ccc(Cl)cc3)c(C)nc2c1 | -3% | 3% | -2% | 21µM* | 23µM* | 0%
Cc1cc(C)n(-c2ccc(C(=O)Nc3ccc(C)c(S(=O)(=O)N(C)C)c3)cc2)n1 | u | -9% | u | u | u | -11%
N/C(=N\c1nc2c(c(=O)[nH]1)CCC2)Nc1cccc(Cl)c1 | u | 2% | u | 26µM* | 21µM* | -4%
CC(C)(O)C#Cc1ccc(N2C(c3ccsc3)=Cc3ccc(F)cc3C2c2c[nH]c3ccccc23)cc1 (stereo not drawn) | 0% | x | 6% | 18µM* | u | x
C=C1[C@@H](O)[C@@H]2O[C@]3(CC[C@H](/C=C/[C@@H](C)[C@@H]4CC(C)=CC5(O[C@H](C[C@@](C)(O)C(=O)OC)CC[C@H]5O)O4)O3)CC[C@H]2O[C@@H]1[C@@H](O)C[C@H](C)[C@H]1OC2(CCCCO2)CC[C@H]1C (stereo partly drawn) | 1.2µM* | 0.89µM* | 0.65µM* | 0.92µM* | 0.58µM* | -26%
O=C(C1CCCN(S(=O)(=O)c2cccnc2)C1)N1CCN(c2ccccn2)CC1 (stereo not drawn) | 6% | 0% | 12% | u | -16% | -3%
CCN(CC)CCCN(C(=O)c1cccc(C)c1)c1nc(-c2ccc(OC)cc2)cs1 | u | u | -29% | 7.3µM* | -59% | -47%
O=C(O)c1ccc2c(c1Nc1ccccc1)C(=O)c1ccccc1C2=O | -7% | -11% | -5% | u | u | -22%
COc1ccc(C(=O)N/N=C(\c2ccccc2)c2ccccn2)cc1 | u | u | u | 2.6µM* | 2.9µM* | -7%
Cc1c(Br)c([N+](=O)[O-])nn1CC(=O)NCCc1c[nH]c2ccccc12 | -1% | 30% | -5% | u | -31% | -2%
CC(=O)Nc1ccc(S(=O)(=O)N(Cc2ccccc2)Cc2ccccc2)cc1 | x | u | x | 16µM* | u | -33%
COc1ccc(S(=O)(=O)NCCc2nnc3ccc(SCC(=O)Nc4ccc(C(F)(F)F)cc4)nn23)cc1 | x | -12% | x | 23µM* | u | -4%
CCc1cccc(NC(=O)c2cc3c(=O)n(Cc4ccc(OC)cc4)ccc3nc2C)c1 | x | u | x | 15µM* | u | -5%
CCOc1ccc(N(CC(=O)NCCSCc2ccco2)S(=O)(=O)c2ccc(F)cc2)cc1 | 0% | -7% | -7% | 21µM* | u | 0%
O=C(c1ccc(F)c(F)c1)N1CCOc2ccc(CN3CCN(Cc4ccccn4)CC3)cc2C1 | x | x | x | -14% | 25%[9.04 µM] | x
CCc1nc2ccc(C(=O)NCCCN3CCCC3=O)cn2c1N(C)Cc1ccc(OC)cc1 | 11% | -3% | 3% | u | 16µM* | 3%
CC(C)CCCN1C(Nc2ccccc2)=NC[C@@H]1Cc1ccccc1 | -28% | -7% | -21% | 16µM* | u | -17%
